The results in this text go back to PubChem BioAssay (NCI).

This is part of a sample that, as a whole, favours compounds with a hit. Of some 83,000 tested, about 20% had one in any assay.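 For each line, cells grew in 96-well plates with the test compound present at a single concentration for 48 hours.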 Unmarked numbers belong to inactive results. Active and inactive are the calls of the source. The calls were made as follows: active = growth percent below 10; inactive = the rest.

The assay deals with BT-549 breast. In words: NCI-60 one-dose screen, 48 h (100 = growth as untreated, 0 = no growth, -100 = all killed). The following applies: 10 µM.
Regarding `O=C(/C=C/Nc1ccc(F)cc1F)c1ccc2c(c1)Nc1ccccc1S2`, the growth was 85.7%.
Next, `C=C1CC[C@H](C(=C)C)[C@H]2C=C(C)C(=O)C3=C(C(=O)[C@@](C)(O)C3)[C@H]12`: -43.7% (active); `CN(CCO)c1oc(-c2ccccc2)nc1[P+](c1ccccc1)(c1ccccc1)c1ccccc1`: -22.5% (active).
The same measure for `O=C(CNc1nc(-c2ccccc2)cs1)Nc1ccc([N+](=O)[O-])cc1Cl`: 8.83% (active).
The same measure for `COc1ccc(CCN2C(=O)/C(=C/c3csc(C#N)n3)SC2=S)cc1OC`: 24.5%; for `Cc1ccc([N+](=O)[O-])c(C(=O)Nc2ccc(-c3ccc4c(c3)NC(=O)/C4=C\c3ccc[nH]3)cc2)c1`: 97.5%; for `COc1ccc(-c2nc(S(=O)(=O)c3ccccc3)c(S(C)(=O)=O)o2)cc1`: 3.82% (active).
Take `Cc1ccc(-c2ccc(SCC(=O)Nc3ccc(Cl)c(C(F)(F)F)c3)nn2)cc1`: the growth was 25.4%.
Next, `Cc1ccn2c(C(=O)c3ccc(Br)cc3)cc(-c3cc(-c4ccc(N(C)C)cc4)c(C#N)c(N)n3)c2c1`: 61.9%; `O=c1[nH]c2ccccc2cc1CSc1ccc(Nc2nccc(-c3ccc(Cl)cc3)n2)cc1`: -5.03% (active).
Regarding `CC1(C)CC[C@]2(C(=O)Nc3ccccc3)CC[C@]3(C)C(=CC[C@@H]4[C@@]5(C)CC[C@H](N)C(C)(C)[C@@H]5CC[C@]43C)[C@H]2C1`, the growth is 113%.
Next, `Cc1ccc(NC(=O)NCn2c(=O)[nH]c3ccccc3c2=O)cc1`: 115%.
Next, `COc1cc(/C=C/C(=O)c2cc(OC)c(OC)c(OC)c2)ccc1Oc1nc(Nc2ccc(F)cc2)nc(N(C)C)n1`: -89.8% (active); `Cn1cc(/C=N/Nc2ccnc3cc(Cl)ccc23)c2ccccc21`: -64.6% (active).
For `N#Cc1ccc(-c2nn(-c3ccc(C(=O)O)cc3)cc2CNc2cc(Cl)cc(C(F)(F)F)c2)cc1`, the growth is -22.5% (active).
Next, `O=C1NC(=NC23CC4CC(CC(C4)C2)C3)N/C1=C\c1ccc2ncccc2n1`: -81.3% (active).
The same measure for `COc1ccc(/C=C/C(=O)c2ccc(NC(=O)CN3C(=O)NC(C)(c4ccccc4)C3=O)cc2)cc1` (configuration not stated): 71.6%.
The same measure for `O=C(c1ccc(Cl)cc1)C1[C@H](c2ccccc2Br)[C@@H](c2ccccc2)NC12C(=O)Nc1ccc(Cl)cc12` (some centres not stated): 75.9%.
Regarding `O=C1CCC(N2Cc3cc(NC(=O)COc4ccccc4)ccc3C2=O)C(=O)N1` (configuration not stated), the growth is 4.38% (active).
Next, `CC1(c2ccccc2)NC(=O)N(CC(=O)Nc2ccc(C(=O)/C=C/c3ccc(Cl)cc3)cc2)C1=O` (configuration not stated): 1.57% (active); `C#CCNC(=O)CCC(=O)OC[C@]12CC[C@@H](C(=C)C)[C@@H]1C1CC[C@@H]3[C@@]4(C)CCCNC(C)(C)[C@@H]4CC[C@@]3(C)[C@]1(C)CC2` (some centres not stated): 11%; `CCCn1c(=O)c2[nH]c(-c3ccc(OCc4nc5ccc(F)cc5[nH]4)cc3)nc2n(CCC)c1=O`: 6.64% (active).
For the compound `COC[C@@H](CC(C)C)N=C1NC(=O)/C(=C/c2ccc3ncsc3c2)N1`, the growth was -10.9% (active).
Next, `COc1ccc(C=CC(=O)c2ccc(-n3c(C)nc4c(cnn4-c4ccccc4)c3=O)cc2)cc1`: 45%; `O=C(c1ccc(Cl)cc1)C1[C@H](c2ccccc2Br)[C@@H](c2ccccc2)NC12C(=O)Nc1ccc(Br)cc12` (some centres not stated): 54.8%.
The same measure for `O=C(Nc1cccc(C(F)(F)F)c1)c1cncc(C#Cc2cnc3ccc(N4CCOCC4)nn23)c1`: -37.5% (active); for `N#Cc1c(-c2ccc(F)cc2)nc(SCc2ccc([N+](=O)[O-])cc2)nc1N1CCOCC1`: 58.5%; for `NS(=O)(=O)c1ccc(NC(=O)CSc2ccc(-c3ccc(Cl)cc3)nn2)c(Br)c1`: 26.8%.
The same measure for `CC(=O)NCC1=C(C)C=C2C(=O)[C@](C)(O)C3(CC3)C(C)=C21`: -46.5% (active).
As for `CC(=O)Nc1nc(-c2ccc(N3CCN(C)CC3)c(NS(=O)(=O)c3cccc4c(N(C)C)cccc34)c2)cs1`, the growth is 36.6%.
The same measure for `O=C(CSc1nnc(-c2ccc3nc(-c4ccc(Cl)cc4)[nH]c3c2)o1)Nc1ccc(Br)cc1`: -69.8% (active); for `COc1cc2c3c(n(CCCNCCO)c(=O)c2cc1OC)-c1nc2c(cc1C3=O)OCO2`: 25.3%.
Next, `Cc1ccc(NCC(=O)Nn2c(COc3ccccc3)nc3ccccc3c2=O)cc1`: 97.6%.
The same measure for `O=C(c1ccccc1)n1ccc(-c2cc3cc(Br)ccc3oc2=O)n1`: 39.2%.
As for `Cc1ccc(CSc2nc(Cl)c(C#N)c(-c3ccc(F)cc3)n2)cc1`, the growth is 56.4%.
The same measure for `COc1cc(/C=C/C(=O)c2ccc(F)cc2)ccc1Oc1nc(Nc2ccc(F)cc2)nc(N(C)C)n1`: 88.6%.
Next, `COc1cc2oc(-c3cccc(C(=O)Nc4ccc(Cl)cc4)c3)cc(=O)c2c(OCCNC(=O)CNC(=O)OC(C)(C)C)c1OC`: 51.2%.
